Assays:
Assay in all cases: PBM binding z-score (relative to random genomic background probes); higher = stronger binding; sequences stand for … in GC…GCGATTGACAGCGTAGAATGAAGG
[1] = system: RARb homodimer (NR concentration 270 nM)
Outline: (§1)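 On custom Agilent 4×180K arrays, double-stranded probes with 34-nt variable regions carried direct-repeat seeds, single-nucleotide variants, half-site ablations or random human genomic background. Ligand-free nuclear receptor dimers were applied for 1 h, and binding was read with antibodies against each partner (one per run). Binding z-scores come from regression-normalized fluorescence, with the random background probes as reference.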

[2] = system: RARg:RXRa (NR concentration 270 nM, RXRa partner concentration 90 nM)
Outline: as §1

[3] = system: RARg homodimer (NR concentration 270 nM)
Outline: as §1

[4] = system: RXRa DBDmut IVT, anti-RXR (DBD mutation: RXRa K156A/R161A, NR concentration 90 nM)
Outline: as §1

[5] = system: RXRa homodimer (NR concentration 180 nM)
Outline: as §1

[6] = system: THRa:RXRa (NR concentration 90 nM, RXRa partner concentration 90 nM)
Outline: as §1

[7] = system: THRa homodimer (NR concentration 90 nM)
Outline: as §1

[8] = system: VDR homodimer (NR concentration 270 nM)
Outline: as §1

Sequence | PBM binding z-score [1] | PBM binding z-score [2] | PBM binding z-score [3] | PBM binding z-score [4] | PBM binding z-score [5] | PBM binding z-score [6] | PBM binding z-score [7] | PBM binding z-score [8]
TCGAGTAGGTTACCAACGGGGCATTCAGCTTTCT | 0.583 | 1.52 | 0.504 | 0.191 | 0.733 | 0.042 | -0.794 | -0.578
CGTACTAGGTCATCCAGGACAGTGAATACATTGA | 3.35 | 3.73 | 4.47 | 2.15 | 2.67 | 3.76 | 2.4 | 1.81
TCTCGGGGGACACGAAGGTCAGAGCTTTCCAGAG | 4.17 | 4.68 | 5.9 | 1.89 | 3 | 3.32 | 1.58 | 1.76
TCTGCTAAGTCAACGATGGTCAGCTAATCTGCTA | -0.66 | -0.413 | -0.169 | -0.0661 | -0.206 | -0.52 | -1.37 | -1.4
TAGCCTAGGTCATGCGGGCCAGTGTAGTGTCGGC | 3.06 | 3.69 | 4.29 | 0.446 | 2.6 | 2.99 | 0.878 | 0.567
TCTCGGAGGATACGAAAGGTCAGAGCTCGACATC | 4.38 | 4.12 | 3.73 | 0.587 | 4.38 | 2.98 | 0.363 | 0.361
CCGACTGGGGCAAAGGCTACCATACTCAGTACGA | 0.592 | 0.577 | 0.501 | -0.632 | 0.387 | -0.182 | -0.604 | -0.299
CCGACTGGGGCAAAGGTGACCATACTCAGTACGA | 1.44 | 1.9 | 1.13 | -0.244 | 2.04 | 0.896 | -0.0809 | -0.471
TCATATAGGTAAAGGTGAAAGTTGAACGATATGA | 2.08 | 2.34 | 1.51 | 0.648 | 3.71 | 1.79 | -0.127 | 0.139
AGTCAAAGTTCAGTACGAGGTAACGTAAAGCACG | 3.01 | 4.32 | 4.54 | 3.09 | 2.66 | 3.64 | 1.21 | 2.62
TAGCCTAGGTCATGCGTGCCAGTATAGTGTCGGC | 3.14 | 3.78 | 3.75 | 0.805 | 2.85 | 2.96 | 1.22 | 0.552
CCTACTGGGCAATCAGGTCATTGATATCAACGTT | 2.16 | 1.56 | 1.51 | 0.0815 | 1.06 | 3.13 | 2.55 | 1.29
CGTCCAAGGTCATAGGAGGTCAGTGGAGACAGAT | 5.3 | 6.84 | 6.98 | 4.09 | 6.82 | 5.36 | 3.57 | 4.82
AGAACGAGGGCAATGAGATGATAGCACGGGTGGC | 0.913 | 0.982 | 1.72 | 1.59 | 0.713 | 0.651 | 0.199 | 0.718
TAGCCTAGGTCATTGGGCCAGTGTAGTACGCATC | 3 | 3.57 | 4.14 | 1.61 | 2.7 | 2.94 | 0.8 | 1.07
CATACAGGGTCAGCTAGGCCAGAGGAGGGACGGC | 3.12 | 4.3 | 4.65 | 1.64 | 4.14 | 2.75 | 0.692 | 1.36
ACAGACAGGTGAGTGAAGGTTACTCAGCTGGACG | 0.978 | 0.724 | 0.906 | -0.643 | 0.869 | 1.68 | -0.671 | -0.214
TGAATGAGGTTAAAAGATCAGGGAACGTTGCAAA | 0.578 | 2.56 | 1.18 | 0.605 | 2.79 | 1.83 | -0.00624 | 0.327

Sequence | PBM binding z-score [1] | PBM binding z-score [2] | PBM binding z-score [3] | PBM binding z-score [4] | PBM binding z-score [5] | PBM binding z-score [6] | PBM binding z-score [7] | PBM binding z-score [8]
GATACAGGGTCAAGGCCAAAGTACGCGTATTGAT | 3.82 | 5.66 | 5.29 | 2.45 | 6.07 | 3.76 | 1.43 | 2.52
CCGACTGGGGCAAGGTTACTATAACGCACAGCCA | 1.04 | 0.944 | 1.12 | -0.108 | 0.985 | 0.939 | 0.2 | 0.00113
CCTACTGGGCCATCAGGTCTTTGATATCAACGTT | 0.24 | -0.0925 | -0.00289 | -0.126 | -0.274 | 0.487 | 0.437 | -0.123
ATATGTAAGTTAAGGGTCATTCAGGTTGGTTCGC | 3.8 | 3.97 | 3.2 | 2.13 | 4.89 | 3.5 | 1.55 | 4.67
ACAGACAGGTGAGGGAAGGTAACTCAGCTGGACG | 0.595 | 0.445 | 0.526 | -0.769 | 0.426 | 2.31 | -0.12 | -0.764
ACAGAGAGGTGAGTGAAGGTAACTCAGCTGGACG | 0.91 | 0.89 | 1.24 | -0.227 | 0.647 | 2.59 | 0.294 | -0.548
TCTTATAGGTAAATGCTAGGTGAAAGTCCGATCT | 0.569 | 0.602 | 0.586 | 1.88 | 0.669 | 1.52 | 0.924 | 0.694
ATATGTAGGTTTGCTGGGGTCATTCAGACTAGGC | 3.3 | 3.6 | 2.31 | 2.62 | 4.91 | 4.29 | 3.2 | 5.58
CGTCCAAGGTCATAGGAGGTCTGTGAAGACAGAT | 3.75 | 5.85 | 5.79 | 3.7 | 6.11 | 4.63 | 2.24 | 2.81
ATATGTAGGTTATCCGGTCATTCAGTTTGCGCAT | 2.35 | 2.11 | 1.83 | 0.932 | 1.4 | 1.67 | 1.08 | 1.53
CCTAGTTGATCAGGAGGTCACACACCGGATATGA | 3.89 | 4.82 | 3.78 | 1.4 | 4.41 | 3.6 | 2.51 | 3.06
AGAATGAGGTTATTAAGATCATGGAATTGCGGTC | 0.78 | 1.25 | 0.948 | 1.87 | 1.73 | 2.17 | 0.524 | 1.5
AGAACGAGGGCACGCTGAATTGATAGCAGAGTAG | 0.888 | 1.78 | 2.36 | 1.73 | 1.18 | 1.53 | -0.215 | 0.542
TCTTGTAGATCAATCAGGTTAAGAAAGCCTGAGT | 0.194 | 0.0482 | -0.074 | 0.724 | 0.241 | 1.02 | 0.308 | 0.0655
ATCTCTAGATAAAGTTCAGTGAAAGATCGATAGA | 1.84 | 1.4 | 2.06 | 0.839 | 0.79 | 0.243 | -0.14 | 1.66
TCGAGTAGGTTAGGGCCATTCAGAATGGCGTCGA | 0.309 | -0.0137 | 0.11 | -0.0874 | 0.299 | 0.672 | -0.173 | -0.211
TAGCCTAGGTCTGATCGGGCCAGTATACGCTATA | -0.807 | -0.244 | -0.187 | -1.28 | -0.358 | 0.71 | -0.845 | -0.912

From the supplement of paper PMC6555819
